# About 30 (2%) of roughly 1,200 compounds were called active. A call without a number means that no potency is given here. Roughly 23% stayed inconclusive and do not appear here. The sample holds actives, similar compounds and a random draw of the others, so the mix is not that of the screen. The call rests on the fitted dose curve; in most records, active means well fitted inhibition curve with a large enough effect; inconclusive means small, poorly fitted or top-dose-only effect; inactive means flat fitted curve, though single readings scatter.
# Target: Single-stranded DNA cytosine deaminase (Homo sapiens) (UniProt Q9GZX7)
# Test: Confirmatory qHTS assay for inhibitors of Activation Induced Cytidine Deaminase (AID): AID signals
# Conditions: recombinant AID, FRET deamination/UDG coupled fluorescence, 4 h; series mostly up to 115 µM
# Summary of the method: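 Read 1 (AID) was measured at 540 ex/590 em after a 30 min NaOH step. The reaction was AID (1 uM, 4/3x stock) with UDG, compound at final 7.32 nM - 114 uM for 10 min, then DJC20/DJC23 substrate for 4 hr at room temperature. A UDG read at 560/665 serves as counterscreen.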
# Potency means the concentration at half of the fitted maximal effect.
# Sequence of Single-stranded DNA cytosine deaminase (Homo sapiens) (Q9GZX7 whole entry, looked up): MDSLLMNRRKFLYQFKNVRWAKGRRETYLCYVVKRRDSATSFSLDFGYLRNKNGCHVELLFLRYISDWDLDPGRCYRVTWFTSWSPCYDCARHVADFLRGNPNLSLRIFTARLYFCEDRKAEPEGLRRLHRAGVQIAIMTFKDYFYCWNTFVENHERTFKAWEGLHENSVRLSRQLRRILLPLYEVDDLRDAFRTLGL
row,SMILES,Potency
1,CC(=O)[C@]1(O)Cc2c(O)c3c(c(O)c2[C@@H](O[C@H]2C[C@H](N)[C@H](O)[C@H](C)O2)C1)C(=O)c1ccccc1C3=O,5.62 µM (active)
2,Cc1ccc(C)c(N2CCN(C(=O)c3ccc4c(c3)N(Cc3ccc(F)cc3)C(=O)c3ccccc3S4=O)CC2)c1 (stereo not drawn),inactive
3,COc1ccc(CNCCC(c2ccccc2)c2ccc3c(c2)OCO3)cc1 (stereo not drawn),inactive
4,CCc1ccc(OCC(=O)N(Cc2ccc(C(C)C)cc2)C2CCS(=O)(=O)C2)cc1 (stereo not drawn),inactive
5,Cc1cc(OCCCSc2nc(-c3ccc(C(C)(C)C)cc3)nc3cc(=O)[nH]n23)ccc1Cl,31.6 µM (active)
6,COc1ccc(CCNC(=O)c2c[nH]n3c(=O)c(Cc4ccccc4Cl)c(C)nc23)cc1OC,inactive
7,CCc1ccc(S(=O)(=O)c2cnc3ccc(OC)cc3c2N2CCCC(C)C2)cc1 (stereo not drawn),inactive
8,CCCCCn1c(CCCNC(=O)c2cccc(C)c2)nc2ccccc21,inactive
9,CCOC(=O)C1CCN(c2nc3c(S(=O)(=O)c4ccccc4)nnn3c3ccsc23)CC1,inactive
10,CCOc1ccc(CNCc2c(C(=O)O)n(Cc3ccccc3F)c3cc(OC)ccc23)cc1,inactive
11,CCCCSCCCNC(=O)c1cn(CC)c2ccc(S(=O)(=O)N(C)C3CCCCC3)cc2c1=O,inactive
12,Cc1ccccc1C(=O)Nc1sc2c(c1C(=O)O)CCC(C(C)(C)C)C2 (stereo not drawn),inactive
13,Cc1ccc(S(=O)(=O)Nc2nc3n(n2)C(c2ccccc2Cl)C=C(c2ccccc2)N3)cc1 (stereo not drawn),inactive
14,Cc1ccc(C)c(C(=O)N2CCC(c3nc4c(nnn4Cc4ccccc4)c(=O)[nH]3)CC2)c1,inactive
15,Cc1ccc(Cn2cc(S(=O)(=O)c3ccc(C)cc3)c(=O)c3cc(F)c(N4CCCC4)cc32)cc1,inactive
16,FC(F)(F)c1cccc(N2CCN(Cc3nnc(-c4ccc5c(c4)OCO5)o3)CC2)c1,inactive
17,CCCN(CCC)CCCNC(=O)c1cc2c(-c3ccc(Cl)cc3)nn(C)c2s1,inactive
18,CCN(CC)C(=O)CSc1nc(-c2ccccc2F)nc2c1Cc1c(CO)cnc(C)c1O2,inactive
19,Cc1cccc(N2CCN(C(=O)C(C)n3nc(C)n4c(cc5occc54)c3=O)CC2)c1C (stereo not drawn),inactive
20,COc1ccccc1C(=O)Oc1c(Sc2ccccc2)c(C)nn1-c1ccccc1,inactive
21,Cc1ccc(C(=O)Nc2ccc(S(=O)(=O)O)c3cc(S(=O)(=O)O)cc(S(=O)(=O)O)c23)cc1NC(=O)c1cccc(NC(=O)Nc2cccc(C(=O)Nc3cc(C(=O)Nc4ccc(S(=O)(=O)O)c5cc(S(=O)(=O)O)cc(S(=O)(=O)O)c45)ccc3C)c2)c1,1.12 µM (active)
22,Cc1ccccc1NC(=O)c1ccc(N(Cc2ccccc2)S(C)(=O)=O)cc1,inactive
23,CCCCN(CC)CCCNC(=O)c1cn(CC)c2ccc(S(=O)(=O)N3CCc4ccccc4C3)cc2c1=O,inactive
24,COc1cccc(CNC(=O)c2oc3c(c2C)-c2nn(Cc4cccc(Cl)c4)cc2CC3)c1OC,inactive
25,COc1ccc(C(C)=O)cc1CSc1nc(NCCc2ccccc2)c2ccccc2n1,inactive
26,CCN(C(=O)CSc1nc(-c2ccccc2)no1)c1cccc(C)c1,inactive

row,SMILES,Potency
1,CCn1nc(C)c2c(-c3ccccc3)cc(=O)n(C(C)C(=O)NCc3ccccc3OC)c21 (stereo not drawn),inactive
2,CC1CCCN(C(=O)c2ccc(CSc3nc4ccncc4n3Cc3ccccc3)cc2)C1 (stereo not drawn),inactive
3,COc1cccc(-n2c(-c3cccc(F)c3)nc3c(cnn3-c3ccc(C)cc3)c2=O)c1,inactive
4,COc1ccc(-c2coc3c2c(C)cc2oc(=O)c(CC(=O)O)c(C)c23)cc1,50.1 µM (active)
5,COc1ccc(CN(Cc2ccco2)C(=O)COc2ccc(Cl)cc2C)cc1,inactive
6,O=C(Cc1ccccc1F)N1CCC(c2nc3c(nnn3Cc3cccc(Cl)c3)c(=O)[nH]2)CC1,inactive
7,Cc1cccc(-n2cnc3cc(C(=O)NCc4ccccc4Cl)ccc32)c1,inactive
8,Cc1ccc(C(=O)c2cn(Cc3cc(C)ccc3C)c3nc(C)ccc3c2=O)cc1,inactive
9,Cc1nc2nc(SCC(=O)N(C)Cc3ccccc3)nn2c(C)c1Cc1ccccc1Cl,inactive
10,CC1=C(C(=O)NCc2cccc(Cl)c2)C2(CCCCCC2)OC1=O,inactive
11,Cc1cccc(NC(=O)CCn2nc(-c3ccccc3)c3ccccc3c2=O)c1,inactive
12,COc1ccc(Nc2ncc(C(=O)Nc3cccc(OC)c3)c3ccccc23)cc1,inactive
13,CCOc1ccc(NC(=O)CN(C)S(=O)(=O)c2ccc3c(c2)c(=O)n(C)c(=O)n3C)cc1,inactive
14,CCOc1ccc(-c2nn(-c3ccccc3)cc2C2NC(=O)NC(C)=C2C(=O)OC(C)C)cc1 (stereo not drawn),inactive
15,O=C(CSC1=Nc2ccccc2N=C(c2ccc(F)cc2)C1)Nc1cccc(C(F)(F)F)c1,inactive
16,Cc1ccc(C)c(N2CCN(C(=O)c3cccn3-c3nnc(N4CCCCC4)s3)CC2)c1,inactive
17,CCc1ccc(CN(Cc2ccco2)c2cnc(S(C)(=O)=O)nc2C(=O)Nc2ccc(C)c(Cl)c2)cc1,inactive
18,Cc1ccccc1Nc1c(-c2ccc(N3CCOCC3)cc2)nc2ccccn12,inactive
19,CCc1cnc2c(c1SCc1ccccc1C)c(=O)n(C)c(=O)n2C,inactive
20,N#C/C(=C\c1ccc(-c2cc(Cl)ccc2Cl)o1)C(=O)Nc1cccc2ncccc12,inactive
21,CC1CCN(S(=O)(=O)c2ccc3c(c2)c(=O)c(C(=O)NC(C)c2ccccc2)cn3C)CC1 (stereo not drawn),inactive
22,CCOC(=O)c1ccc(-n2c(N)c(C(=O)OC)c3nc4ccccc4nc32)cc1,25.1 µM (active)
23,Cc1cccc(-c2nc(CCNC(=O)COc3ccccc3)cs2)c1,inactive
24,CC(C)c1ccc(NC(=O)c2ccc3c(O)c(S(=O)(=O)c4ccccc4)c(=O)[nH]c3c2)cc1,31.6 µM (active)
25,Cc1cccc(N2CCN(C(=O)C3CCCN(C(=O)c4cc5sccc5n4C)C3)CC2)c1C (stereo not drawn),inactive
26,Cc1ccc(C2CCN(C(=O)c3cnn(-c4cccc(Cl)c4)c3C3CCN(C(=O)OC(C)(C)C)CC3)C2)cc1 (stereo not drawn),inactive

row,SMILES,Potency
1,COc1ccc(C2C=C(c3ccccc3)Nc3nc(NS(=O)(=O)c4ccccc4)nn32)cc1 (stereo not drawn),inactive
2,CCCCn1c(CNC(=O)C23CC4CC(CC(C4)C2)C3)nnc1SCC(=O)Nc1ccc(C)cc1,inactive
3,Cc1ccc(-c2sc(C(=O)Nc3ccc(Br)cc3)cc2CC(=O)O)cc1,inactive
4,CC1(C)CCC2=C(O1)c1ccccc1C(=O)C2=O,7.08 µM (active)
5,COc1ccc(-c2nc(CSCC(=O)N3CCN(c4cccc(C)c4C)CC3)c(C)o2)cc1OC,inactive
6,Cc1cccc(N2CCN(C(=O)Cn3ncc4c3-c3cc(C)ccc3OC4)CC2C)c1 (stereo not drawn),inactive
7,CCOC(=O)C1=C(CN2CCN(c3ccccc3F)CC2)NC(=O)NC1c1ccc(Cl)cc1 (stereo not drawn),inactive
8,O=C(NCCc1ccccc1)c1nc(-c2ccc(Cl)cc2)n2c1CCCCC2,inactive
9,Cc1ccccc1CSc1nc2nc(C)c(Cc3ccccc3)c(C)n2n1,inactive
10,COc1ccc(-c2nc3c(c(SCC(=O)Nc4ccc(C(=O)O)cc4)n2)Cc2ccccc2O3)cc1,inactive
11,COc1ccc(OC)c(NC(=O)N2CC(C)Oc3ccc(C)cc32)c1 (stereo not drawn),inactive
12,CCC(=O)Oc1c(Sc2ccc(Cl)cc2)c(C)nn1-c1ccccc1,inactive
13,Nc1c(S(=O)(=O)O)cc(Nc2ccc(Nc3nc(Cl)nc(Nc4ccc(S(=O)(=O)O)cc4)n3)c(S(=O)(=O)O)c2)c2c1C(=O)c1ccccc1C2=O,20 µM (active)
14,Cc1ccc(C)c(Cn2c(=O)n(CC3CCC(C(=O)N4CCOCC4)CC3)c(=O)c3sccc32)c1 (stereo not drawn),inactive
15,Cc1cccc(CSc2ccc3nnc(CCNS(=O)(=O)c4ccccc4)n3n2)c1,inactive
16,O=C1C(SCCO)=C(SCCO)C(=O)c2ccccc21,14.1 µM (active)
17,CCc1ccc(-n2c(SCc3nc(-c4cc(OC)ccc4OC)no3)nnc2-c2ccccc2)cc1,inactive
18,Cc1cccc(-n2ccnc2SCC(=O)Nc2cccc3ccccc23)c1,inactive
19,CCN(CC)CCCNC(=O)c1ccc2c(c1)sc1nc(-c3ccc(C)cc3)cn12,inactive
20,CCc1ccccc1NC(=O)CN(c1ccccc1OC)S(=O)(=O)c1ccc(C)cc1,inactive
21,COc1cc(/C=C(\C#N)C(=O)Nc2nnc(C(F)(F)F)s2)ccc1OCc1ccc(C(F)(F)F)cc1C(F)(F)F,31.6 µM (active)
22,Cc1ccc2nc(Cl)c3cc(C(=O)N4CCCCC4C)sc3c2c1 (stereo not drawn),inactive
23,Cc1ccc(C(=O)Nc2ccccc2C(=O)O)cc1S(=O)(=O)N1CCCCCC1,inactive
24,COC(=O)c1ccc(Cl)cc1NC(=O)Nc1nnc(N(C)Cc2ccccc2)s1,inactive
25,Nc1ccc2oc(Cc3ccc(Cl)cc3)nc2c1,inactive
26,N#C/C(=C\c1ccc(-c2ccc(Cl)c(C(=O)O)c2)o1)c1nc2ccccc2[nH]1,inactive
